Measured values published in PMC13494018.

B1: d4r4_design_ppi_2_dldesign_0_cycle0_af2pred (protein)
chain: DEKAKKMAEEARKAAEEGRKALKEARKLAKEGELEKAAKLAEETAKKAEEKAKEAEKLSKKVAPEALRLLGVADAAKTAAEEFKKKL
B2: d4r4_design_ppi_90_dldesign_0_cycle1_af2pred (protein)
chain: MTKEEAERMIKILKERLEKIKKAGKEKGEEMQKIAKELEEALKKAEEAFKKDPEKAGAYFQEARQIAAEGEFKEK
B3: d4r4_design_ppi_2_dldesign_0_cycle1_af2pred (protein)
chain: DEKAKKAAEEAKKVAKEGREKLKEAEKLMKEGKYKEAAKLAAEVAKKAKEKAEEAEKISKSVAPYALLLENVADAAKALAKEAKEKI
B4: d4r4_design_ppi_129_dldesign_0_cycle1_af2pred (protein)
chain: MEKVTEARDVALEAAGILELAGIKVPEYRKELSEKAKEAIREVAEAGREALEKGEEEYEKLEKVAEKVYKEAKKKAEEALKKKE
B5: d4r3_design_ppi_300_dldesign_0_cycle1_af2pred (protein)
chain: SSAELTKEAKAKVEAAGAAADAAAAADPAAGAAAYTEAAQLALQESAKLDASKENKEAAEEMRKKGKEFAAKAKALRA
B6: d4r4_design_ppi_157_dldesign_0_cycle1_af2pred (protein)
chain: SKEEARKRGLESAEELKELVEEGIPVEAVGAIAASDVEWLMKYPYGEYAAEALIEALEKYNPVMGEKAREAYEEAKERKAK
B7: d4r3_design_ppi_402_dldesign_0_cycle1_af2pred (protein)
chain: EEEEKKKAEELKKFLEEQNKKRKEVAELAKKYPEVAPYAKAYAKAQNEAFEYYDVDKEKSAKALAEAEKYEAKINALLAKL
B8: d4r4_design_ppi_58_dldesign_0_cycle1_af2pred (protein)
chain: MEELKKAEEEAKKAVEEAKKYAELIAEGKSEEGIEKIKKIAEELKKKGKETTPEAAKIYEKAVKEIAKIAHEGLEKRAEKEAK
B9: d4r4_design_ppi_180_dldesign_0_cycle1_af2pred (protein)
chain: DDFEKALEELKKAGELLPEAAEIAEEAIKKATASKDLKEAAKILLEAAKKIAKIAKEAGNEEAAKAAAAAAQYARQLKAAA
B10: d4r4_design_ppi_87_dldesign_0_cycle0_af2pred (protein)
chain: AEENKAEGAKEAAEDAIEAALKKAEEDPEEGLKAAEKVKERVKKRAEEVEETEYGKKVGKEIKKKAEKALKEIEKKAKAAKAAK
B11: d4r3_design_ppi_464_dldesign_0_cycle1_af2pred (protein)
chain: SVSLEEQEARALARTYAEIAEKKIKEAPKDKELAEKIAKEVLEEAKKAAKDLPEYEEYTIELAEKRLKEILEKYAKKA
B12: d4r4_design_ppi_102_dldesign_0_cycle1_af2pred (protein)
chain: EEEKVKKAAEKAIKLAKETAEKAYKAAKKVKDKEYKEKFKEITLLALEAKALARAGKALGNKELVEAAKKLAEEAKEKLEKLEKEAE
B13: d4r3_design_ppi_258_dldesign_0_cycle1_af2pred (protein)
chain: AAEEARKAKIQKMADRLLELSKKYGISLEDMKDMMSFSATDPADKAVGLALLDAGHAELAAAKAAEAARAEALAA
B14: d4r4_design_ppi_123_dldesign_0_cycle1_af2pred (protein)
chain: AAEAAKAAAAAALAKKAAQSSPEKARAYRKEAGALIAELSPAAAAAAAAAAQDAYADGVAEKVLSELEEKKKKE
B15: d4r4_design_ppi_225_dldesign_0_cycle1_af2pred (protein)
chain: DELREQAERAKKRFEEAEKKLKEALEKGDKKEAIKYAERLKHLAEVAEKLAEEVEAAATNPETKELAERLKELAKRAKKLAEEALKK
B16: d4r4_design_ppi_229_dldesign_0_cycle1_af2pred (protein)
chain: EKEEKKKEAKELAEEAKKLAEELAKAAEEDLEKAKELYKKAKEAAGKAIKLAKEAGDKETAKEASENNFKAHENYAEGKFK
B17: d4r3_design_ppi_266_dldesign_0_cycle0_af2pred (protein)
chain: MEEKGNEVIERAKKKLEEGKKLAKEGELLKGYALAQSAEARAENAAEAAEKAGLEEVAKKAKEVAKEAKAAAEEIEKKRKEAEA
B18: d4r4_design_ppi_213_dldesign_0_cycle1_af2pred (protein)
chain: GALEEAKKLVEEAAKLAEEGKLEEAKEKLKKAMDLAAEHEDPEVVREIAREAKKIVELAEKKKKEKEEKEKKEK
B19: d4r4_design_ppi_225_dldesign_0_cycle0_af2pred (protein)
chain: AELRERAEAAERRFEAAKARLKEALEKGDKSRAYGEAFRLKHIAEVARRLAAEVRAAATTEEQRELAERLEELAREAEALAEEALKK
B20: d4r4_design_ppi_34_dldesign_0_cycle1_af2pred (protein)
chain: AEELVKEAAKHIQEARSLINAAEQYVKLGKEKLEEAKEDLKKAEEHIEKAKELAKKAKEAGADEEDVKKLEEAIEKAKKKLEEVKKLI
B21: d4r4_design_ppi_229_dldesign_0_cycle0_af2pred (protein)
chain: EKEEKIKKAKELAEKAKELAKKLKEAGEKDLEKAKKLLKEAREAAKKAIELAKEAGDEELAKKASDEQAKAQEAYAEAKAK
B22: d4r3_design_ppi_383_dldesign_0_cycle0_af2pred (protein)
chain: SSLASELNEKKAEERGLEYAKKRLDEKAKKALELAKQVPEVAAEVKKLVDEGKALLEKGDIGGAFAKMDEALKLAEKALAA
B23: d4r3_design_ppi_300_dldesign_0_cycle0_af2pred (protein)
chain: SAEELAKKAKEEVEKAEKEAEEAAAKDKKAGAAKYAEAAQLAYQKAGELDASKENKEEAEEMRERGRELAKKARELEA
B24: d4r4_design_ppi_123_dldesign_0_cycle0_af2pred (protein)
chain: SEAEKKTKEAAKLAYEAAKSNPEKGREYRKKAGELIATLSPEEAKKAAAEAQDAYAEGRAEKKLEELKKREEEK
B25: d4r3_design_ppi_239_dldesign_0_cycle1_af2pred (protein)
chain: MEEAEKALKKAEELRAEAKRLGEIVSNPELGKKEAAKAGKKTPEEIEAWLKEVAAKAQELREEAAEYEAKAIRIK
B26: d4r3_design_ppi_381_dldesign_0_cycle1_af2pred (protein)
chain: GSSDELEKKTETKAYRSLSTKKAKEYSKDKELVKKIEEEAKTYEGALKARKETEEIVKEVKKKEEEEKKKKE
B27: d4r4_design_ppi_128_dldesign_0_cycle0_af2pred (protein)
chain: ESEKKYKELKEELEKAYKEAKKAILEASKLKPEEAKKKMEEILEEFKKKAYELISKALEQSADYGRELAKLAQEYYKELEELAKKLL
B28: d4r4_design_ppi_128_dldesign_0_cycle1_af2pred (protein)
chain: SSAEQAAKLRAELDAAAAAAAAAIAAAAGLTPAAAAAASAATIAAYKATASALIDAAFELSSDYGRSIAKAAKEKLAALEAQAAALA
B29: d4r4_design_ppi_34_dldesign_0_cycle0_af2pred (protein)
chain: VQKLIDEAAQEIQEARAHISGAEQYVLMGKEYLPEAKKDLEEAEKHIKKAKELTKKAKEAGADEEEIKKLEKAIEKAEARLEEVKKMM
B30: d4r3_design_ppi_308_dldesign_0_cycle1_af2pred (protein)
chain: MEAEKKAEKALEELKKAAKKLEELAKKGGSVEEAEELNEKVLELRSEAKFYASKADEEFGKKVKEEAKKALEKAREAYKKLKE
B31: d4r4_design_ppi_58_dldesign_0_cycle0_af2pred (protein)
chain: EEELKKAKEEAEKAIKEAEEAAKKIEEGEAREGVKKIREIKKKLEEKGKESTPEAKKIYKEAAKKIAEIAHEGLEKRAEKKAK
B32: d4r4_design_ppi_105_dldesign_0_cycle1_af2pred (protein)
chain: MEEIKKEVEETTKKAKEKLKELEKEAEKAGVKEAVEVAKKGKEKVEKLAKKAEKAVKEGNKNYALAKIDAIKDTTEAAEKQVKKLIKA
B33: d4r3_design_ppi_239_dldesign_0_cycle0_af2pred (protein)
chain: EEKAKEAEKKSKEYREKARELAEDVRNPELGRERAREEGKKTEEEIEAWLAEKAKEAQELRQESAEYDAKAIILK
B34: d4r4_design_ppi_79_dldesign_0_cycle1_af2pred (protein)
chain: AGKAAYEKLKANMERREKKAEEAEKKDKKLGKFEAEKGIEFSKHAAEAAKKKAAEDPAYKEAAKYAKEAEEKFKKKLKELEK
B35: d4r4_design_ppi_222_dldesign_0_cycle1_af2pred (protein)
chain: SLEKLKEYLENAEKERKKVLEAAKEARELAKKGEEEEAKKYLGNAVTDARLNLNEAAYDAGLDTSIGNKLAKEFGAEGEKIFK
B36: d4r3_design_ppi_270_dldesign_0_cycle1_af2pred (protein)
chain: SAEEEKKKLLAIADEYAAKVKEAAADLEKAGAVLKEGITELVKLGAPNSVIAYLISKAVKAVGSKIMPYADEAIDEALKA
B37: d4r4_design_ppi_44_dldesign_0_cycle1_af2pred (protein)
chain: AKAKEEGKKLAKEATEEAKKLLDKAKEEVKKGGTYEEVKKYVDKGKEAAKKYGAKAKELPETAADVAKVIQDFYEESNEALAEAKRL
B38: d4r4_design_ppi_227_dldesign_0_cycle1_af2pred (protein)
chain: GFKTKATAESGYERMKSIYEAFAKLGPKSPIYKEGAEKMKEYAEKLKELENSTEEEIEKLSKEGIEVGKKLKAEAEAK

What follows are binders tested against VTCN1, Q7Z7D3.
VTCN1, Q7Z7D3, sequence (Q7Z7D3 whole entry): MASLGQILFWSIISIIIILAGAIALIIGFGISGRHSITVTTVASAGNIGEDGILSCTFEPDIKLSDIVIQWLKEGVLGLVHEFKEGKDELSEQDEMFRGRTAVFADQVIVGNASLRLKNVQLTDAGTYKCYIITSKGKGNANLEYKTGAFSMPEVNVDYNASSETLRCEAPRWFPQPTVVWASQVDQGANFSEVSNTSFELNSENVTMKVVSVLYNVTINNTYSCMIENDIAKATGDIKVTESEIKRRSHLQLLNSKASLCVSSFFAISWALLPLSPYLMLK

Binding in a display sort, inactive:
B1 not found
B2 not found
B3 not found
B4 not found
B5 not found
B6 not found
B7 not found
B8 not found
B9 not found
B10 not found
B11 not found
B12 not found
B13 not found
B14 not found
B15 not found
B16 not found
B17 not found
B18 not found
B19 not found
B20 not found
B21 not found
B22 not found
B23 not found
B24 not found
B25 not found
B26 not found
B27 not found
B28 not found
B29 not found
B30 not found
B31 not found
B32 not found
B33 not found
B34 not found
B35 not found
B36 not found
B37 not found
B38 not found
